From PubChem BioAssay (NCI)
Where “and” joins values, the source holds several entries; their conditions need not be identical. Equal entries are not always repeated. This is part of a sample that, as a whole, favours compounds with a hit. Of some 83,000 tested, about 20% had one in any assay.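 The test compound was applied at a single concentration to cells in 96-well plates for 48 hours, and percent growth was recorded.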 Calls of active or inactive are those of the source. Rule for the calls: active = growth percent below 10; inactive = the rest.

Assays:
Test in all cases: NCI-60 one-dose screen, 48 h (100 = growth as untreated, 0 = no growth, -100 = all killed)
[1] = test system: T-47D breast
[2] = test system: BT-549 breast
[3] = test system: MDA-MB-435 melanoma
[4] = test system: SW-620 colon
[5] = test system: MCF7 breast
[6] = test system: HCT-116 colon
[7] = test system: HCC-2998 colon
[8] = test system: KM12 colon; settings: 10 µM unless noted

Measured: growth

Oc1cccnc1CN1CCOCC1
inactive: [1]; 10 µM unless noted 93.1% | [2]; 10 µM unless noted 118% and 115% | [3]; 10 µM unless noted 109% and 99.3% | [4]; 10 µM unless noted 109% and 101% | [5]; 10 µM unless noted 95.2% and 90.7% | [6]; 10 µM unless noted 104% and 103% | [7]; 10 µM unless noted 102% and 99.6%

COC(=O)c1nc(=S)[nH]c(C(=O)OC)c1C(=O)c1ccc(OC)cc1
inactive: [1]; 10 µM unless noted 125% | [2]; 10 µM unless noted 109% | [3]; 10 µM unless noted 110% | [4]; 10 µM unless noted 105% | [5]; 10 µM unless noted 93.6% | [6]; 10 µM unless noted 115% | [7]; 10 µM unless noted 118%

O=C(O)c1cccc(Br)c1
inactive: [1]; 10 µM unless noted 92.3% and 83.4% | [2]; 10 µM unless noted 104% | [3]; 10 µM unless noted 114% and 107% | [4]; 10 µM unless noted 112% and 104% | [5]; 10 µM unless noted 98.7% and 98.2% | [6]; 10 µM unless noted 99.7% and 97.6% | [7]; 10 µM unless noted 122% and 103%

O=c1ccn2c(n1)OC1CC2OC1COC(c1ccccc1)(c1ccccc1)c1ccccc1 (stereo not given)
inactive: [1]; 10 µM 109% | [1]; 100 µM 102% | [2]; 10 µM 123% | [2]; 100 µM 88.4% | [3]; 10 µM 103% | [4]; 10 µM 108% | [4]; 100 µM 90.4% | [5]; 10 µM 95.4% | [5]; 100 µM 46.7% | [6]; 10 µM 101% | [6]; 100 µM 40.1% | [7]; 10 µM 106% | [7]; 100 µM 100%
active: [3]; 100 µM -4.08%

COC(=O)CCOc1ccccc1
inactive: [1]; 10 µM unless noted 103% | [2]; 10 µM unless noted 91.7% | [3]; 10 µM unless noted 109% | [4]; 10 µM unless noted 107% | [5]; 10 µM unless noted 89.3% | [6]; 10 µM unless noted 103% | [7]; 10 µM unless noted 91%

NC1=NC(c2ccccc2)N=C(Nc2ccccc2)N1 (stereo not given)
inactive: [1]; 10 µM unless noted 98.4% and 106% | [2]; 10 µM unless noted 74.5% and 83.4% | [4]; 10 µM unless noted 84.4% and 94.5% | [5]; 10 µM unless noted 13.7% and 22% | [6]; 10 µM unless noted 59.9% and 44.6% | [7]; 10 µM unless noted 93.6%
18.2% (inactive) and 7.52% (active): [3]; 10 µM unless noted

N#CC1c2ccccc2C=CN1C(=O)c1ccccc1 (stereo not given)
inactive: [1]; 10 µM unless noted 106% and 103% | [2]; 10 µM unless noted 115% and 139% | [3]; 10 µM unless noted 98.7% and 87.8% | [4]; 10 µM unless noted 94.8% and 103% | [5]; 10 µM unless noted 93.1% and 114% | [6]; 10 µM unless noted 107% and 92% | [7]; 10 µM unless noted 109% and 115%

CCN(CC)Cc1cc2[nH]c3c4ccc(Cl)cc4ncc3c2cc1OC
active: [6]; 10 µM unless noted -3.8% and 7.95%
4.64% (active) and 25.5% (inactive): [4]; 10 µM unless noted
inactive: [1]; 10 µM unless noted 99.2% and 94.2% | [2]; 10 µM unless noted 75.1% and 82.2% | [5]; 10 µM unless noted 16.5% and 64.2% | [7]; 10 µM unless noted 83.6% and 101%
1.09% (active) and 44% (inactive): [3]; 10 µM unless noted

COc1cc2oc3cc(=O)cc4oc(-c5ccccc5)cc(c2c2c1CCC(c1ccccc1)O2)c43 (stereo not given)
inactive: [1]; 10 µM unless noted 55.8% | [2]; 10 µM unless noted 78.8% | [3]; 10 µM unless noted 69.2% | [4]; 10 µM unless noted 100% | [5]; 10 µM 30% | [6]; 10 µM unless noted 59.7% | [7]; 10 µM unless noted 60.7% | [8] 74.3%
19.2% (inactive) and 3.41% (active): [5]; 100 µM

Cc1ccc(C(=O)c2ccc(C)cc2)cc1
inactive: [1]; 10 µM unless noted 90.7% and 94.9% | [2]; 10 µM unless noted 92% | [3]; 10 µM unless noted 103% and 105% | [4]; 10 µM unless noted 104% and 101% | [5]; 10 µM unless noted 99.9% and 95.3% | [6]; 10 µM unless noted 92.5% and 98% | [7]; 10 µM unless noted 87.5% and 99.8%

O=C1C=CC(n2cc(F)c(=O)[nH]c2=O)O1 (stereo not given)
inactive: [1]; 10 µM unless noted 65.5% | [2]; 10 µM unless noted 43% | [3]; 10 µM unless noted 46.4% | [4]; 10 µM unless noted 79.7% | [5]; 10 µM unless noted 30.1% | [6]; 10 µM unless noted 40% | [7]; 10 µM unless noted 22.3%

CS(=O)(=O)c1nsc(N)n1
inactive: [1]; 10 µM unless noted 95% | [2]; 10 µM unless noted 107% | [3]; 10 µM unless noted 107% | [4]; 10 µM unless noted 100% | [5]; 10 µM unless noted 99.8% | [6]; 10 µM unless noted 103% | [7]; 10 µM unless noted 98.4%

O=C(/C=C/C=C/c1ccc2c(c1)OCO2)N1CCCCC1
inactive: [1]; 10 µM unless noted 90.8% and 103% | [2]; 10 µM unless noted 108% | [3]; 10 µM unless noted 98.9% and 104% | [4]; 10 µM unless noted 106% and 101% | [5]; 10 µM unless noted 101% and 82.8% | [6]; 10 µM unless noted 103% and 98.1% | [7]; 10 µM unless noted 102% and 130%
